# Data: publication PMC8384837, “Expanding the binding specificity for RNA recognition by a PUF domain”
# Numbering of substitutions follows the chain as printed.
# Key:
# Assay in all cases: yeast three-hybrid, YBZ-1, SC-Leu-His + 0.5 mM 3-AT, 4 days
# Details in all cases: tags: N-Gal4 AD-HA kept; label: inside an RPR1-promoter hybrid RNA with tandem MS2 sites; ssRNA
# [1] = target: PUM1 PUF domain R4-SNI (Homo sapiens, UniProt Q14671 828-1176, N971S;H972N;Q975I)
# Method in brief: (§1)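 The interaction score is the logarithmic change in variant frequency from input to selection. It uses log2, with a pseudocount of 1 for absent variants, and frequencies came from PCR-amplified, Illumina-sequenced repeat regions. The libraries were Pumilio-1 PUF domains randomized at the three base-contacting residues per repeat, co-expressed with matching RNA elements in strain YBZ-1 (LexA–MS2 coat fusion, HIS3 reporter). Plating lasted four days on SC-Leu (input) or SC-Leu-His + 0.5 mM 3-AT (selection).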
# [2] = target: PUM1 PUF domain R4-SPY (Homo sapiens, UniProt Q14671 828-1176, N971S;H972P;Q975Y)
# Method in brief: as §1
# [3] = target: PUM1 PUF domain R5-HCR (Homo sapiens, UniProt Q14671 828-1176, C1007H;R1008C;Q1011R)
# Method in brief: as §1
# [4] = target: PUM1 PUF domain R5-MYG (Homo sapiens, UniProt Q14671 828-1176, C1007M;R1008Y;Q1011G)
# Method in brief: as §1
# [5] = target: PUM1 PUF domain R5-QRD (Homo sapiens, UniProt Q14671 828-1176, C1007Q;Q1011D)
# Method in brief: as §1
# [6] = target: PUM1 PUF domain R5-LFR (Homo sapiens, UniProt Q14671 828-1176, C1007L;R1008F;Q1011R)
# Method in brief: as §1
# [7] = target: T1, PUM1 PUF domain R6-CFK (Homo sapiens, UniProt Q14671 828-1176, N1043C;Y1044F;Q1047K)
# T1 sequence: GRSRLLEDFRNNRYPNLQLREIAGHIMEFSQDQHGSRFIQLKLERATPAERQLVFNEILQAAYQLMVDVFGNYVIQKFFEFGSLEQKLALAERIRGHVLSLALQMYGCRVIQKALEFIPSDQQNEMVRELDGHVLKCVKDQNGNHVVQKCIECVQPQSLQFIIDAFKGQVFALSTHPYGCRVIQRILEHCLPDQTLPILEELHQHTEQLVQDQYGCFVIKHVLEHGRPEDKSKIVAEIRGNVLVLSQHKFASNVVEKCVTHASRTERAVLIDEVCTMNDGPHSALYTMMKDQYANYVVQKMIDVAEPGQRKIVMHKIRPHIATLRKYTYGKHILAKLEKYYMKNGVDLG
# Method in brief: as §1
# [8] = target: PUM1 PUF domain R4-ALC (Homo sapiens, UniProt Q14671 828-1176, N971A;H972L;Q975C)
# Method in brief: as §1
# [9] = target: PUM1 PUF domain R3-VRL (Homo sapiens, UniProt Q14671 828-1176, C935V;Q939L)
# Method in brief: as §1
# [10] = target: T2, PUM1 PUF domain R6-QWS (Homo sapiens, UniProt Q14671 828-1176, N1043Q;Y1044W;Q1047S)
# T2 sequence: T1 sequence with C216Q, F217W, K220S
# Method in brief: as §1
# [11] = target: PUM1 PUF domain R4-YRC (Homo sapiens, UniProt Q14671 828-1176, N971Y;H972R;Q975C)
# Method in brief: as §1
# [12] = target: PUM1 PUF domain R4-SIG (Homo sapiens, UniProt Q14671 828-1176, N971S;H972I;Q975G)
# Method in brief: as §1
# [13] = target: PUM1 PUF domain R3-RSG (Homo sapiens, UniProt Q14671 828-1176, C935R;R936S;Q939G)
# Method in brief: as §1
# [14] = target: PUM1 PUF domain R3-HRR (Homo sapiens, UniProt Q14671 828-1176, C935H;Q939R)
# Method in brief: as §1
# [15] = target: PUM1 PUF domain R3-RDK (Homo sapiens, UniProt Q14671 828-1176, C935R;R936D;Q939K)
# Method in brief: as §1
# [16] = target: T3, PUM1 PUF domain R6-TFQ (Homo sapiens, UniProt Q14671 828-1176, N1043T;Y1044F)
# T3 sequence: T1 sequence with C216T, K220Q
# Method in brief: as §1
# [17] = target: PUM1 PUF domain R2-DWL (Homo sapiens, UniProt Q14671 828-1176, N899D;Y900W;Q903L)
# Method in brief: as §1
# [18] = target: PUM1 PUF domain R7-CHP (Homo sapiens, UniProt Q14671 828-1176, S1079C;N1080H;E1083P)
# Method in brief: as §1
sequence,measurement,setting,value
GGCUAGAACUAGUGGAUCCCCCGGCGCCCGGCGGCUCGAGCCCGGGUAAGUGUAUAUAGUCUGCAUGCCGCCGGGCGCCAUGCCUGCAGGUCGACUCUAGAAAACAUG,binding signal,[1],3.45 log2 enrichment (interaction score)
same,binding signal,[2],1.88 log2 enrichment (interaction score)
GGCUAGAACUAGUGGAUCCCCCGGCGCCCGGCGGCUCGAGCCCGGGUAAGUGUACAUAGUCUGCAUGCCGCCGGGCGCCAUGCCUGCAGGUCGACUCUAGAAAACAUG,binding signal,[1],2.5 log2 enrichment (interaction score)
GGCUAGAACUAGUGGAUCCCCCGGCGCCCGGCGGCUCGAGCCCGGGUAAGUGUCAAUAGUCUGCAUGCCGCCGGGCGCCAUGCCUGCAGGUCGACUCUAGAAAACAUG,binding signal,[3],2.3 log2 enrichment (interaction score)
GGCUAGAACUAGUGGAUCCCCCGGCGCCCGGCGGCUCGAGCCCGGGUAAGUGUUAAUAGUCUGCAUGCCGCCGGGCGCCAUGCCUGCAGGUCGACUCUAGAAAACAUG,binding signal,[3],2.43 log2 enrichment (interaction score)
same,binding signal,[4],3.99 log2 enrichment (interaction score)
GGCUAGAACUAGUGGAUCCCCCGGCGCCCGGCGGCUCGAGCCCGGGUAAGUGUGAAUAGUCUGCAUGCCGCCGGGCGCCAUGCCUGCAGGUCGACUCUAGAAAACAUG,binding signal,[5],5.16 log2 enrichment (interaction score)
GGCUAGAACUAGUGGAUCCCCCGGCGCCCGGCGGCUCGAGCCCGGGUAAGUGUAAAUAGUCUGCAUGCCGCCGGGCGCCAUGCCUGCAGGUCGACUCUAGAAAACAUG,binding signal,[6],2.2 log2 enrichment (interaction score)
same,binding signal,[7],3.27 log2 enrichment (interaction score)
same,binding signal,[8],3.15 log2 enrichment (interaction score)
same,binding signal,[2],3.88 log2 enrichment (interaction score)
same,binding signal,[9],3.56 log2 enrichment (interaction score)
same,binding signal,[10],3.91 log2 enrichment (interaction score)
same,binding signal,[4],1.26 log2 enrichment (interaction score)
same,binding signal,[11],4.13 log2 enrichment (interaction score)
same,binding signal,[12],3.64 log2 enrichment (interaction score)
GGCUAGAACUAGUGGAUCCCCCGGCGCCCGGCGGCUCGAGCCCGGGUAAGUGUAAGUAGUCUGCAUGCCGCCGGGCGCCAUGCCUGCAGGUCGACUCUAGAAAACAUG,binding signal,[13],1.02 log2 enrichment (interaction score)
same,binding signal,[14],2.66 log2 enrichment (interaction score)
GGCUAGAACUAGUGGAUCCCCCGGCGCCCGGCGGCUCGAGCCCGGGUAAGUGUAAUUAGUCUGCAUGCCGCCGGGCGCCAUGCCUGCAGGUCGACUCUAGAAAACAUG,binding signal,[13],3.59 log2 enrichment (interaction score)
same,binding signal,[15],2.64 log2 enrichment (interaction score)
same,binding signal,[14],0.15 log2 enrichment (interaction score)
GGCUAGAACUAGUGGAUCCCCCGGCGCCCGGCGGCUCGAGCCCGGGUAAGUGAAAAUAGUCUGCAUGCCGCCGGGCGCCAUGCCUGCAGGUCGACUCUAGAAAACAUG,binding signal,[16],6.64 log2 enrichment (interaction score)
GGCUAGAACUAGUGGAUCCCCCGGCGCCCGGCGGCUCGAGCCCGGGUAAGUGUAAAAAGUCUGCAUGCCGCCGGGCGCCAUGCCUGCAGGUCGACUCUAGAAAACAUG,binding signal,[17],6.44 log2 enrichment (interaction score)
GGCUAGAACUAGUGGAUCCCCCGGCGCCCGGCGGCUCGAGCCCGGGUAAGUGGAAAUAGUCUGCAUGCCGCCGGGCGCCAUGCCUGCAGGUCGACUCUAGAAAACAUG,binding signal,[10],3.82 log2 enrichment (interaction score)
GGCUAGAACUAGUGGAUCCCCCGGCGCCCGGCGGCUCGAGCCCGGGUAAGUCUAAAUAGUCUGCAUGCCGCCGGGCGCCAUGCCUGCAGGUCGACUCUAGAAAACAUG,binding signal,[18],2.32 log2 enrichment (interaction score)
